Results on 39 molecules are retold here after the antibiotic and cytotoxicity screens of Wong et al. (2023).

Structures are written as SMILES. Among all 39,000 compounds or so, about 3,300 (8.5%) were called active. What follows is part of a selection rich in actives, with near analogues and random picks from the rest.

In the test the test system is HepG2. The experiment in a line: cytotoxicity call (relative viability < 0.9). The following applies: 10 µM.
Regarding `O=C(C[C@H]1CC[C@H]2[C@@H](COC[C@H](O)CN2C(=O)Nc2ccc(Cl)cc2)O1)NCCc1ccncc1`, the cytotoxicity call is “inactive”. Consider `OCC1c2ccccc2-c2ccccc21`, for which the cytotoxicity call is “inactive”. In the case of `COc1ccc(NC(=O)Nc2cccc3c2O[C@H](CN(C)Cc2ccc(-c4ccccc4)cc2)[C@@H](C)CN([C@@H](C)CO)C3=O)cc1`, the cytotoxicity call was “active”. Turning to `C[C@@H]1CN([C@H](C)CO)C(=O)c2cc(C#Cc3cccnc3)cnc2O[C@@H]1CN(C)S(=O)(=O)c1ccccc1F`, the cytotoxicity call is “inactive”. For `C[C@@H]1CN([C@H](C)CO)C(=O)Cc2cc(NC(=O)Nc3ccccc3)ccc2O[C@H]1CN(C)Cc1ccc(C(F)(F)F)cc1`, the cytotoxicity call was “inactive”. On to `CCCNC(=O)N1C[C@H](O)COC[C@H]2O[C@@H](CC(=O)NCCCN3CCOCC3)CC[C@@H]21`, for which the cytotoxicity call was “inactive”.

For the molecule `C[C@@H]1CN([C@H](C)CO)S(=O)(=O)c2ccc(C#Cc3ccncc3)cc2O[C@@H]1CN(C)S(=O)(=O)c1ccccc1`, the cytotoxicity call was “active”.

In the case of `COc1ccc(NC(=O)Nc2ccc3c(c2)C(=O)N([C@@H](C)CO)C[C@@H](C)[C@@H](CN(C)S(=O)(=O)c2ccc(F)cc2)OCCCC[C@@H](C)O3)cc1`, the cytotoxicity call is “inactive”. For the molecule `O=C(C[C@@H]1CC[C@H](NC(=O)Cc2ccccn2)[C@@H](CO)O1)NCCCN1CCOCC1`, the cytotoxicity call is “inactive”.

Turning to `CO[C@@H]1CN(C)C(=O)c2ccc(NC(=O)Nc3ccc(Cl)cc3)cc2OC[C@H](C)N(C(=O)Nc2c(C)noc2C)C[C@@H]1C`, the cytotoxicity call was “inactive”. In the case of `COc1ccc(S(=O)(=O)Nc2ccc3c(c2)C(=O)N([C@@H](C)CO)C[C@H](C)[C@H](CN(C)Cc2ccc(C(F)(F)F)cc2)OCCCC[C@@H](C)O3)cc1` it was “inactive”; in that of `CC(=O)N(C)C[C@H]1Oc2ncc(C#C[C@@H](C)O)cc2C(=O)N([C@H](C)CO)C[C@@H]1C`, “inactive”; in that of `C[C@@H]1CN([C@H](C)CO)C(=O)c2cc(NC(=O)CCC(F)(F)F)ccc2O[C@@H](C)CCCCO[C@H]1CN(C)Cc1ccc(C(=O)O)cc1`, “inactive”.

As for `Cc1noc(C)c1NC(=O)Nc1ccc2c(c1)CC(=O)N([C@H](C)CO)C[C@H](C)[C@@H](CN(C)C(=O)NC(C)C)O2`, the cytotoxicity call was “inactive”. In the case of `COc1ccc(S(=O)(=O)Nc2ccc3c(c2)C(=O)N([C@H](C)CO)C[C@H](C)[C@@H](CN(C)CC2CCCCC2)OCCCC[C@@H](C)O3)cc1` it was “inactive”; in that of `C[C@H]1[C@H]([Si](C)(C)F)[C@@H](CC(=O)N(CCO)Cc2ccccc2)O[C@]12C(=O)N(c1ccccc1)c1ccccc12`, “inactive”; in that of `OC[C@@H](O)[C@@H](O)CO`, “inactive”.

For `C[C@@]1(F)[C@H](O)[C@@H](CO)O[C@H]1n1ccc(N)nc1=O`, the cytotoxicity call was “inactive”. As for `CC(C)Oc1ccccc1OCc1cnnn1CC(=O)NS(=O)(=O)c1ccccc1OC(F)(F)F`, the cytotoxicity call was “inactive”.

With `CN1CCN(C(=O)C[C@H]2CC[C@H]3[C@H](COc4ccc(NC(=O)C5CCCCC5)cc4C(=O)N3C)O2)CC1`, the cytotoxicity call was “inactive”. In the case of `Cc1ccc(S(=O)(=O)N(C)C[C@@H]2OCCCC[C@@H](C)Oc3ccc(NC(=O)CCC(F)(F)F)cc3C(=O)N([C@H](C)CO)C[C@H]2C)cc1` it was “inactive”; in that of `C[C@H](CO)N1C[C@H](C)[C@@H](CN(C)C(=O)Cc2ccccc2)OCCCC[C@H](C)Oc2ccc(NC(=O)Nc3ccc(F)cc3)cc2C1=O`, “inactive”; in that of `C=CCOC(=O)[C@@H]1[C@H]2C(=O)O[C@H](c3ccccc3)[C@H](c3ccccc3)N2[C@H](c2ccc(OCCOC(=O)NCCCCCC(=O)NO)cc2)[C@]12C(=O)Nc1ccccc12`, “inactive”.

Turning to `C[C@@H]1CN([C@H](C)CO)C(=O)c2cc(NC(=O)Nc3cccc4ccccc34)ccc2O[C@H]1CN(C)Cc1ccc(-c2ccccc2)cc1`, the cytotoxicity call was “active”. Turning to `O=C(C[C@H]1C=C[C@H](NC(=O)CN2CCOCC2)[C@@H](CO)O1)NCCc1ccccc1`, the cytotoxicity call is “inactive”. As for `CCN1C(=O)S/C(=C\C(=O)O)C1=O`, the cytotoxicity call was “inactive”. Regarding `Fc1ccc(-c2nc3c4ccccc4c4ccccc4c3[nH]2)cc1`, the cytotoxicity call was “active”. In the case of `C[C@@H]1CN([C@H](C)CO)C(=O)c2cc(NC(=O)CCC(F)(F)F)ccc2O[C@@H](C)CCCCO[C@H]1CN(C)S(=O)(=O)c1ccc(Cl)cc1` it was “active”; in that of `COc1ccc(S(=O)(=O)Nc2ccc3c(c2)CC(=O)N([C@@H](C)CO)C[C@H](C)[C@@H](CN(C)Cc2ccc(Cl)c(Cl)c2)O3)cc1`, “inactive”. Turning to `C[C@H]1CN([C@@H](C)CO)C(=O)c2cc(C#CC3(O)CCCC3)cnc2O[C@@H]1CN(C)S(=O)(=O)c1ccc(F)cc1`, the cytotoxicity call was “inactive”. For `O=C(Nc1cc(C(F)(F)F)cc(C(F)(F)F)c1)Nc1cnn(-c2ccc([N+](=O)[O-])cc2)c1C(F)(F)F`, the cytotoxicity call was “active”. Take `C[C@@H]1CCCCO[C@H](CN(C)C(=O)Nc2ccc(F)cc2)[C@H](C)CN([C@@H](C)CO)C(=O)c2cc(NC(=O)CCC(F)(F)F)ccc2O1`: the cytotoxicity call is “inactive”. On to `C[C@@H]1CCCCO[C@@H](CN(C)C(=O)C2CCCCC2)[C@H](C)CN([C@H](C)CO)C(=O)c2cc(NC(=O)Cc3ccccc3)ccc2O1`, for which the cytotoxicity call is “inactive”. For `C[C@H](CO)N1C[C@H](C)[C@@H](CN(C)S(=O)(=O)c2cn(C)cn2)Oc2ccc(NC(=O)C3CC3)cc2CC1=O`, the cytotoxicity call was “inactive”. Regarding `C[C@H]1CN([C@@H](C)CO)C(=O)Cc2cc(NC(=O)CCCCCC(=O)Nc3ccccc3N)ccc2O[C@@H]1CN(C)Cc1ccc(C(F)(F)F)cc1`, the cytotoxicity call was “inactive”. For the molecule `COc1ccc([Si](C)(C)[C@@H]2[C@@H](CC(=O)N3CCC[C@H]3CO)O[C@]3(C(=O)N(Cc4cccc(N5C(=O)c6cccc7cccc5c67)c4)c4ccccc43)[C@H]2C)cc1`, the cytotoxicity call is “inactive”. Regarding `C[C@H]1CCCCO[C@@H](CN(C)Cc2ccncc2)[C@@H](C)CN([C@@H](C)CO)C(=O)c2cc(NC(=O)NC3CCCCC3)ccc2O1`, the cytotoxicity call was “inactive”. Turning to `C[C@@H]1CN([C@@H](C)CO)C(=O)Cc2cc(NC(=O)CCCCCC(=O)Nc3ccccc3N)ccc2O[C@H]1CN(C)Cc1ccc(-c2ccccc2)cc1`, the cytotoxicity call was “inactive”.

In the case of `NCCCN1CCCN(CCCN)CC1`, the cytotoxicity call was “inactive”.
